WRN helicase inh = blocks human WRN helicase; Q14191; WRN helicase unwinding, fluorescent forked duplex, kinetic; Potency, µM (titrated, usually from 114 µM), for the others: top-dose activity change, negative = inhibition, hits mostly inhibitors; 0.46% of 360,000 active; AID 651768; further: potency means the concentration at half of the fitted maximal effect; on the % scale 0 is the no-effect control and ±100 the full control effect; nearly all actives have a fitted effect of over 55% in size
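WRN at 20 nM final preincubated with compound 15 min at room temperature; reaction started with 100 nM fluorophore/quencher forked duplex oligonucleotide and 2 mM ATP final. Unwinding followed kinetically by red fluorescence (ex 525, em 598 nm).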
Pol eta inh-1 = DNA polymerase eta (human) inhibition; recombinant Pol eta, fluorescent DNA replication assay; AID 588591; 1.2% of 390,000 active; Potency, µM (highest dose often 114 µM), without a hit: at the top dose activity change, negative = inhibition, usual class: inhibitors; further: potency means the concentration at half of the fitted maximal effect; on the % scale 0 is the no-effect control and ±100 the full control effect
Target sequence (Q9Y253 whole entry, looked up): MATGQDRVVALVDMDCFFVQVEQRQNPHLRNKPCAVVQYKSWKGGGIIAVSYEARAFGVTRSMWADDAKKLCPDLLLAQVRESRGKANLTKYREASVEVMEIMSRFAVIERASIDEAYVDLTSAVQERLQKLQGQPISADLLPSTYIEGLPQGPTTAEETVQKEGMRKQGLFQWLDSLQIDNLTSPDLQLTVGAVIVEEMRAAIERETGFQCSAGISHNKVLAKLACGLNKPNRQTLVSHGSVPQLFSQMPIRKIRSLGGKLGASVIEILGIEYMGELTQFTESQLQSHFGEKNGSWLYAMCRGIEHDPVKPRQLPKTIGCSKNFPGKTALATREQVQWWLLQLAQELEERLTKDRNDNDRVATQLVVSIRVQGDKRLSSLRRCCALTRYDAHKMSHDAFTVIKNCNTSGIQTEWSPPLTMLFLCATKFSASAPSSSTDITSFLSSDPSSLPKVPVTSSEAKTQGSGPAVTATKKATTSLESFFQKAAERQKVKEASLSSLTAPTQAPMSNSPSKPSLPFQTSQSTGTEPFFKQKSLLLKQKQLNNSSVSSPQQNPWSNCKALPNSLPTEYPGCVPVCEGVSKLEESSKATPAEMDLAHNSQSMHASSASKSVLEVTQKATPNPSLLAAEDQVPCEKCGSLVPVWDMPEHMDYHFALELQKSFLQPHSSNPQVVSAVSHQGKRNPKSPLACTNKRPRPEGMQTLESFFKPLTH
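Fluorescent replication assay: 50 nM final substrate added after a 15 min room-temperature compound preincubation with 10 nM enzyme. Signal taken at 0 min and again at 10 min.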
POLI inh = DNA polymerase iota (human) inhibition. Q9UNA4. Pol iota fluorescent replication assay, 10 min. Potency, µM (titrated, usually from 115 µM), without a hit: at the highest dose activity, negative = inhibition, usual class: inhibitors. 1% of 390,000 active. AID 588590; further: potency means the concentration at half of the fitted maximal effect
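Pol iota at 10 nM preincubated 15 min with compounds at room temperature; reaction started with fluorescent substrate, 50 nM final. Fluorescence read kinetically at 0 and 10 min; buffer-only wells as negative control.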
Pol beta inh-1 = inhibitors of human DNA polymerase beta. P06746. Pol beta primer extension/strand displacement, fluorescence kinetic. Potency, µM (series often up to 114 µM), inactives show at the top dose activity change, negative = inhibition, hits mostly inhibitors. 1.3% of 340,000 active; further: potency means the concentration at half of the fitted maximal effect; on the % scale 0 is the no-effect control and ±100 the full control effect
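Pol beta (10 nM) was preincubated with compound for 15 min at room temperature. The reaction was then started with 50 nM substrate and read immediately and after a further 10 min at room temperature.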
PI5P4Ka inh = blocks human PI5P4K alpha kinase activity; P48426; 1.2% of 330,000 active; AID 652105; PI5P4Kalpha enzyme, ADP-Glo luminescence, 60 min; active compounds read low; max response, %; active means max response of -50% or lower; inconclusive means between -30% and -50%; inactive means -30% or higher; further: value at the top dose of about 77 µM; on the % scale 0 is the no-effect control and ±100 the full control effect
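ADP-Glo luminescence end-point after a 60 min room-temperature kinase reaction. PI5P4Kalpha and substrate in HEPES pH 7.4 buffer with EGTA, 0.1% CHAPS and 5% DMSO; ATP at 5 microM final.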
POLK inh = DNA polymerase kappa (human) inhibition | purified Pol kappa, fluorescent DNA synthesis assay, 10 min | 0.53% of 400,000 active | Q9UBT6 | Potency, µM (titrated, usually from 107 µM), inactives show top-dose activity, negative = inhibition, hits mostly inhibitors; further: potency means the concentration at half of the fitted maximal effect; on the % scale 0 is the no-effect control and ±100 the full control effect
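10 nM Pol kappa was preincubated with compounds for 15 min at room temperature. Reaction started with 50 nM (final) substrate. Fluorescence read kinetically at 0 and 10 min.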
Pol beta inh-2 = Validate hits inhibiting human DNA polymerase beta; shares compounds with Pol beta inh-1; Pol beta primer extension/strand displacement, fluorescence kinetic; Potency, µM, usual class: inhibitors; 87% of 250 active; AID 540280; calls by dose curve; further: potency means the concentration at half of the fitted maximal effect
Klenow inh = inhibits Klenow fragment polymerase in counter-screen. shares compounds with Pol beta inh-1. Klenow exo- polymerase counter-screen, fluorescent DNA substrate. activity change, negative = inhibition, % at 57.1 µM. 250 tested, under 10 active. AID 540300
HIV RT counter = counter-screen for DNA polymerase beta inhibitors: HIV-1 RT inhibition | 250 tested, under 10 active | HIV-1 RT polymerase activity, counter-screen | shares compounds with Pol beta inh-1 | activity % (negative = inhibition, positive = activation), % at 57.1 µM
PGK validate = blocks T. brucei phosphoglycerate kinase; shares compounds with POLK inh; TbPGK coupled GAPDH assay, Kinase-Glo luminescence; Potency, µM (titrated, usually from 57.5 µM), without a hit: top-dose activity change, negative = inhibition, most hits filed as inhibitors; 79% of 500 active; further: potency means the concentration at half of the fitted maximal effect; on the % scale 0 is the no-effect control and ±100 the full control effect; nearly all actives have a fitted effect of over 65% in size
POLI cherry-pick = Confirm cherry-picked inhibitors of human polymerase iota; shares compounds with POLK inh; Pol iota primer extension, TAMRA/BHQ fluorescence; Potency, µM, actives largely listed as inhibitors; 77% of 1,500 active; AID 720496; further: potency means the concentration at half of the fitted maximal effect
Pol eta inh-2 = confirmation of human DNA polymerase eta inhibitors; 64% of 2,600 active; Pol eta primer extension, TAMRA/BHQ fluorescence, 10 min; shares compounds with Pol eta inh-1; Potency, µM, actives largely listed as inhibitors; further: potency means the concentration at half of the fitted maximal effect
ADP-Glo counter = interferes with ADP-Glo detection without enzyme present | 1,100 tested, under 10 active | Potency, µM (doses to about 76.9 µM), for the others: top-dose activity change, negative = inhibition, hits mostly inhibitors | ADP-Glo detection counter-screen, luciferase luminescence, no enzyme | shares compounds with PI5P4Ka inh
* marks the source's active call; other numbers are inactive results; ? = inconclusive; nt = no result shown; [ ] = another dose, or the depositor's remark. Shown are actives, neighbours in structure and some others; about 2.8% of the full set was active somewhere. Unless noted, the call rests on the fitted dose curve; in most records, active means well fitted curve in the direction sought with a large enough effect; inconclusive means small, poorly fitted or top-dose-only effect, or another doubt; inactive means no such curve, though single readings can be large; an effect the other way counts as inactive or inconclusive.

SMILES	WRN helicase inh	Pol eta inh-1	POLI inh	Pol beta inh-1	PI5P4Ka inh	POLK inh	PGK validate	POLI cherry-pick	others
Cc1csc(NC(=O)c2cc(-c3ccco3)nc3ccccc23)n1	?	25µM*	?	7.9µM*	-57*	?	nt	nt	Pol beta inh-2=11*;Klenow inh=-34;HIV RT counter=23;Pol eta inh-2=76*;ADP-Glo counter=-8%
O=C(NCc1ccco1)/C(=C\c1cccs1)NC(=O)c1cccs1	6%	-12%	85%	-9%	-7	3%	nt	nt
Cc1ccccc1NC(=O)C(=O)NCC1(c2ccccc2)CCCC1	nt	-17%	22%	23%	nt	3%	nt	nt
CC1CCCCC1NC(=O)COC(=O)c1c2c(nc3ccccc13)/C(=C/c1ccco1)CC2 (centres undefined)	?	8.9µM*	3.5µM*	11µM*	-83*	10µM*	nt	34*	Pol beta inh-2=18*;Klenow inh=-27;HIV RT counter=-5;Pol eta inh-2=21*
NS(=O)(=O)c1ccc(CCNC(=O)COC(=O)c2ccc([N+](=O)[O-])o2)cc1	-5%	?	35µM*	nt	1	-36%	nt	84*	Pol eta inh-2=?
O=C(N/N=C/c1cccc([N+](=O)[O-])c1)c1cc(-c2ccccc2)nc2ccccc12	1%	-7%	-1%	11%	-3	-1%	nt	nt
Cc1cc2oc(C(=O)Nc3ccc(S(=O)(=O)Nc4nccs4)cc3)cc(=O)c2cc1Cl	-12%[11.6 µM]	20µM*	?	13µM*	-52*	-75%	nt	nt	Pol beta inh-2=14*;Klenow inh=-29;HIV RT counter=18;Pol eta inh-2=76*;ADP-Glo counter=0%
CC(C)c1ccc(CNc2nc(NCC3CC3)nc3ccsc23)cc1	-6%	nt	nt	nt	nt	nt	nt	nt	ADP-Glo counter=-4%
O=C(COC(=O)c1cccc(S(=O)(=O)N2CCN(c3ccccc3)CC2)c1)NCc1ccco1	?	8.9µM*	?	20µM*	-54*	79µM*	nt	75*	Pol beta inh-2=13*;Klenow inh=-33;HIV RT counter=10;Pol eta inh-2=43*;ADP-Glo counter=-3%
COc1ccccc1C(=O)OCc1cc(=O)n2c(C)csc2n1	nt	-10%	16%	0%	nt	-4%	nt	nt
COc1ccc(CNC(=O)COC(=O)c2cc(C)nc3ccccc23)cc1	-27%	1%	16%	nt	-10	-10%	nt	nt
COC(=O)c1cc2c([nH]c1=O)CC(c1ccccc1)CC2=O (centres undefined)	nt	nt	10%	nt	nt	6%	nt	nt
CCOC(=O)Cc1ccc(NC(=O)NCc2cccn2Cc2ccccc2)cc1	nt	-3%	-6%	8%	nt	2%	nt	nt
CC(=O)c1ccc(S(=O)(=O)Nc2cccc(-n3cnnn3)c2)cc1	56µM*	7.9µM*	20µM*	?	-67*	?	nt	75*	Pol eta inh-2=30*;ADP-Glo counter=-7%
O=C(Nc1cccc(C(F)(F)F)c1)c1cc(S(=O)(=O)N2CCCC2)c[nH]1	nt	1%	2%	0%	nt	-7%	nt	nt
CCN(CC)c1ccc(C2C(C(=O)Nc3ccccc3C)=C(C)Nc3ncnn32)cc1 (centres undefined)	nt	-13%	-14%	2%	nt	-9%[60.1 µM]	nt	nt

Screening results deposited in PubChem BioAssay by National Center for Advancing Translational Sciences (NCATS).
